Source: PubChem BioAssay
For some assays here: Entries with a potency or affinity are not part of this list. Active and inactive are the calls of the source. Unless noted, no rule for the calls is given here.

How the values were obtained:
[1] = antimalarial activity against Dd2 strain (AID 2302;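 active = growth inhibition above 50% at the single 2 µM test dose, taken to imply half-maximal potency below 2 µM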;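 also: 0% = DMSO untreated growth and 100% = chloroquine plus artemisinin killed control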); conditions: P. falciparum Dd2 in RBCs, LDH growth readout, 72 h; at 2 µM; stronger effect = higher value
[2] = human hepatoma cell viability loss – ATP luminescence, cytotoxicity control for P. falciparum antimalarial project, primary screen (AID 2303;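 active = inhibition above 50%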;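 also: 0% = DMSO wells and 100% = digitonin-killed cells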); conditions: HepG2 viability, 24-48 h, at 10 µM, stronger effect = higher value
[3] = biological target: L-lactate dehydrogenase (Plasmodium falciparum (isolate CDC / Honduras)) (UniProt Q27743); assay: PfLDH activity inhibition – cell lysate, 3D7 strain, counter-screen for P. falciparum growth inhibition project (AID 2304);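 also: 0% = vehicle and 100% = reference inhibitor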; conditions: P. falciparum 3D7 crude extract, LDH APAD/NBT absorbance; at 2 µM; stronger effect = higher value
Sequence of L-lactate dehydrogenase (Plasmodium falciparum (isolate CDC / Honduras)) (Q27743 whole entry, looked up): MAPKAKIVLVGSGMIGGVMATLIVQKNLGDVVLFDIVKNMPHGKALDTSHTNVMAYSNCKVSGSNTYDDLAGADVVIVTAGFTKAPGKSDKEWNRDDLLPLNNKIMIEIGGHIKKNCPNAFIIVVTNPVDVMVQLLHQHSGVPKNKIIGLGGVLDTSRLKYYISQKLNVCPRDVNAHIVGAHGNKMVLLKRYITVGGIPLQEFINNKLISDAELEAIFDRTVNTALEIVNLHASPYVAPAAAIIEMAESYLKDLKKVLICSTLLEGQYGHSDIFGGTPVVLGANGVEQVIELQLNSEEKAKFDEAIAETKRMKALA

[4] = inhibition of 3D7 malaria parasite growth – strain 3D7 (AID 2306);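 also: 0% = DMSO wells and 100% = chloroquine plus artemisinin control wells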; conditions: P. falciparum 3D7 erythrocytic growth, LDH absorbance, 72 h; at 2 µM; stronger effect = higher value
[5] = biological target: Calcium-dependent protein kinase 1 (Plasmodium falciparum (isolate 3D7)) (UniProt P62344); assay: PfCDPK1 kinase inhibitors, biochemical, TCAMS library (AID 1159585; cut-off not given, nearly all actives have IC50 up to about 0.98 µM;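 also: inhibitors leave more ATP so luminescence rises with inhibition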); conditions: recombinant PfCDPK1, Kinase-Glo ATP depletion luminescence
Sequence of Calcium-dependent protein kinase 1 (Plasmodium falciparum (isolate 3D7)) (P62344 whole entry, looked up): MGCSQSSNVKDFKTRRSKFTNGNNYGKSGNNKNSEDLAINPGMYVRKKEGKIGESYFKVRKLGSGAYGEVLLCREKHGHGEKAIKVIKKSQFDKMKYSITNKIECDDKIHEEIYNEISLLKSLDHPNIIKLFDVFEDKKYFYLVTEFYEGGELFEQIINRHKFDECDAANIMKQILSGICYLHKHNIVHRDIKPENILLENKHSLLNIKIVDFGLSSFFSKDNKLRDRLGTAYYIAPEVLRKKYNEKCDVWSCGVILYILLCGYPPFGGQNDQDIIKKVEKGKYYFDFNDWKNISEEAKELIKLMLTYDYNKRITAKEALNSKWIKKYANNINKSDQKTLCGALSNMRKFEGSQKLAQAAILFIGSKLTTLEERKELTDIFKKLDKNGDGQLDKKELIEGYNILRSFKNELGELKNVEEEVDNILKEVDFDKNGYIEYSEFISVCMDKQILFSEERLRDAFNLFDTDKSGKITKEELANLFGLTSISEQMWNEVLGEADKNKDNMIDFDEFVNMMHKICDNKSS

[6] = biological target: Plasmodium falciparum protein kinase 6 (PK6, PF3D7_1337100) (UniProt Q8IDW1); assay: PfPK6 kinase inhibitors, biochemical, TCAMS library (AID 1159586); conditions: recombinant PfPK6, Kinase-Glo ATP depletion luminescence
Sequence of Plasmodium falciparum protein kinase 6 (PK6, PF3D7_1337100) (Q8IDW1 1-305): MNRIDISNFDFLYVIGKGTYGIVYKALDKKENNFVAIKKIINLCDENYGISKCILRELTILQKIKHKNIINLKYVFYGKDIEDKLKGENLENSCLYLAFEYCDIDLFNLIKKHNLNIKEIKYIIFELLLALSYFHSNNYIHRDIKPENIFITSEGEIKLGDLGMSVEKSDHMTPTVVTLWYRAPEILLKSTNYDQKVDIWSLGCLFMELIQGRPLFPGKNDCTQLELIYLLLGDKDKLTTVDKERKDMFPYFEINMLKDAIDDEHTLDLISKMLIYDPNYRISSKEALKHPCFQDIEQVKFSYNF

[7] = biological target: Protein kinase 7 (PK7), Plasmodium falciparum 3D7 (PF3D7_0213400) (UniProt Q7YTF7); assay: inhibition of Plasmodium PK7 catalytic activity – biochemical, TCAMS antimalarial set, Kinase-Glo luminescence (AID 1159587); conditions: recombinant PfPK7, Kinase-Glo ATP depletion luminescence
Sequence of Protein kinase 7 (PK7), Plasmodium falciparum 3D7 (PF3D7_0213400) (Q7YTF7 1-343): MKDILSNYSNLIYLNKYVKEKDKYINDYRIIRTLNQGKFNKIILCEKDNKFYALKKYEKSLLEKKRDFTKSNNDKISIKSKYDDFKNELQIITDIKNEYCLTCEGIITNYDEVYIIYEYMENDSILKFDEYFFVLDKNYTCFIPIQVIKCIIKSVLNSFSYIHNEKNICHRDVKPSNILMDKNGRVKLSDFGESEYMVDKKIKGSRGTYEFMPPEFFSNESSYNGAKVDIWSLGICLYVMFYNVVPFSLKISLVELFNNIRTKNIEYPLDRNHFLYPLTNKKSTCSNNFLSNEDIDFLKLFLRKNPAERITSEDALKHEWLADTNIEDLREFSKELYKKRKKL

[8] = biological target: Calcium-dependent protein kinase 4 (Plasmodium falciparum (isolate 3D7)) (UniProt Q8IBS5); assay: PfCDPK4 kinase inhibitors, biochemical, TCAMS library (AID 1159588; cut-off not given, nearly all actives have IC50 up to about 0.91 µM); conditions: recombinant PfCDPK4, Kinase-Glo ATP depletion luminescence
Sequence of Calcium-dependent protein kinase 4 (Plasmodium falciparum (isolate 3D7)) (Q8IBS5 whole entry, looked up): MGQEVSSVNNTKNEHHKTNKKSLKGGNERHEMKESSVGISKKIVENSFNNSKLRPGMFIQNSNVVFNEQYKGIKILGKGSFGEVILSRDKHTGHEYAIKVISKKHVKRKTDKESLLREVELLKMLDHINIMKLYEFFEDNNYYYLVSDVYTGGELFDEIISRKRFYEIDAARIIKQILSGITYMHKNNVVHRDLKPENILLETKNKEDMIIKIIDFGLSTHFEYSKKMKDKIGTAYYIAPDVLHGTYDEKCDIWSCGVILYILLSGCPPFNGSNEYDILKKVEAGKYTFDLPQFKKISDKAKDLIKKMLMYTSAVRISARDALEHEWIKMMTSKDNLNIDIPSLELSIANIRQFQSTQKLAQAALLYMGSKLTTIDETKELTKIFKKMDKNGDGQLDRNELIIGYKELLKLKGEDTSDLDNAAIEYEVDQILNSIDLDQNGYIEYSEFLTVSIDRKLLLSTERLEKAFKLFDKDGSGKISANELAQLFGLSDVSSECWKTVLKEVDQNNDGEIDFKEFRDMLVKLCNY

CCCCCCCN1CC[C@H](NC(=O)Nc2ccnc3ccc(OC)cc23)[C@H](C(=O)OCC)C1
inactive: inhibition [2] 11% | inhibition [3] 7% | outcome [5] | outcome [6] | outcome [7] | outcome [8]
active: growth inhibition [1] 73% | growth inhibition [4] 101%

COc1ccc2nccc([C@@H](O)CN3CCC(NCc4cc5cc(Cl)ccc5[nH]4)CC3)c2c1
inactive: inhibition [2] 27% | inhibition [3] 5% | outcome [5] | outcome [6] | outcome [7] | outcome [8]
active: growth inhibition [1] 64% | growth inhibition [4] 99%

Cc1cccc2[nH]c(-c3ccc(-c4ccc(CN5CCN(C6CCN(C)CC6)CC5)cc4)s3)nc12
inactive: inhibition [3] -4% | outcome [5] | outcome [6] | outcome [7] | outcome [8]
active: growth inhibition [1] 101% | inhibition [2] 97% | growth inhibition [4] 101%

Cc1cccc2[nH]c(-c3cccc(-c4cccc(C(=O)NCCN5CCCC5)c4)c3)nc12
inactive: inhibition [2] 21% | inhibition [3] 1% | outcome [5] | outcome [6] | outcome [7] | outcome [8]
active: growth inhibition [1] 75% | growth inhibition [4] 100%

COc1ccc2c(=O)c(-c3ccc(OC(F)(F)F)cc3)c(C)[nH]c2c1
inactive: inhibition [2] 0% | inhibition [3] -3% | outcome [5] | outcome [6] | outcome [7] | outcome [8]
active: growth inhibition [1] 96% | growth inhibition [4] 97%

COc1cc(NC(=O)c2sc(-c3ccc(Cl)cc3)cc2NC(=O)CN2CC[C@@H](O)C2)ccc1OCCN1CCCC1
active: growth inhibition [1] 79% | inhibition [2] 56% | growth inhibition [4] 90%
inactive: inhibition [3] 6% | outcome [5] | outcome [6] | outcome [7] | outcome [8]

O=C(/C=C/c1ccc(Cl)c(Cl)c1)NCC1CCN(Cc2ccc(O)cc2)CC1
active: growth inhibition [4] 98%
inactive: growth inhibition [1] -3% | inhibition [2] 4% | inhibition [3] 6% | outcome [5] | outcome [6] | outcome [7] | outcome [8]

CCN(CC)Cc1ccc2c(=O)cc(CCc3cccc(F)c3F)n(CC(=O)N(Cc3ccc(-c4ccc(C(F)(F)F)cc4)cc3)C(C)C)c2c1
active: growth inhibition [1] 63% | inhibition [2] 82% | growth inhibition [4] 102%
inactive: inhibition [3] -6% | outcome [5] | outcome [6] | outcome [7] | outcome [8]

CN1CCN(c2ncnc3ccc(NC(=O)Nc4ccc(Cl)c(Cl)c4)cc23)CC1
inactive: inhibition [2] 7% | inhibition [3] -2% | outcome [5] | outcome [6] | outcome [7] | outcome [8]
active: growth inhibition [1] 89% | growth inhibition [4] 100%

COC(=O)C(=O)c1c(-c2ccccc2)c(-c2ccc(OC)c(OC)c2)c2c3cc(OC)c(OC)cc3ccn12
active: growth inhibition [1] 89% | growth inhibition [4] 97%
inactive: inhibition [2] 2% | inhibition [3] -1% | outcome [5] | outcome [6] | outcome [7] | outcome [8]

COc1ccccc1N1CCN(C(C(=O)NCc2ccc3c(c2)OCO3)c2ccc3c(c2)OCCCO3)CC1 (stereo not given)
active: growth inhibition [4] 88%
inactive: growth inhibition [1] 13% | inhibition [2] 15% | inhibition [3] 5% | outcome [5] | outcome [6] | outcome [7] | outcome [8]

Cc1cccc(S(=O)(=O)Nc2cccc(CCN3CCC(N4CCCCC4)CC3)c2)c1
inactive: growth inhibition [1] 13% | inhibition [2] 15% | inhibition [3] -2% | outcome [5] | outcome [6] | outcome [7] | outcome [8]
active: growth inhibition [4] 87%

CCC[C@@H]([C@@H](CC1CCC(C)CC1)C(=O)N[C@@H](CO)C(=O)Nc1nccs1)N(O)C=O (stereo not given in full)
inactive: inhibition [2] 0% | inhibition [3] -2% | outcome [5] | outcome [6] | outcome [7] | outcome [8]
active: growth inhibition [1] 84% | growth inhibition [4] 100%

Cc1cc(-c2cccc3c(C(=O)N4CCc5cc6nccc(N7CCN8CCC[C@H]8C7)c6cc54)cccc23)cc(C)n1
active: growth inhibition [1] 76% | growth inhibition [4] 97%
inactive: inhibition [2] 13% | inhibition [3] -3% | outcome [5] | outcome [6] | outcome [7] | outcome [8]

Cc1cc(N[C@@H](CC(C)C)C(=O)NCc2cccs2)nc(Nc2ccccc2)n1
active: growth inhibition [1] 57% | growth inhibition [4] 100%
inactive: inhibition [2] 18% | inhibition [3] 1% | outcome [5] | outcome [6] | outcome [7] | outcome [8]

O=C(Nc1ccc(Cl)c(Cl)c1)N1CCc2cc3nccc(N4CCN5CCC[C@H]5C4)c3cc21
inactive: inhibition [2] 2% | inhibition [3] -7% | outcome [5] | outcome [6] | outcome [7] | outcome [8]
active: growth inhibition [1] 75% | growth inhibition [4] 100%

CN1CCN(CCCN(Cc2csc(-c3ccc(CNCc4ccccc4)cc3)n2)C(=O)Nc2cc(Cl)cc(Cl)c2)CC1
inactive: growth inhibition [1] 45% | inhibition [2] 34% | inhibition [3] -2% | outcome [5] | outcome [6] | outcome [7] | outcome [8]
active: growth inhibition [4] 103%

CS(=O)(=O)Nc1cccc(-c2cnc3[nH]cc(-c4ccc(CCC(=O)O)cc4)c3c2)c1
active: growth inhibition [1] 78% | growth inhibition [4] 98%
inactive: inhibition [2] 7% | inhibition [3] 2% | outcome [5] | outcome [6] | outcome [7] | outcome [8]

Cc1[nH]c(C)c(-c2ccc(OCCCc3ccccn3)cc2)c(=O)c1Br
active: growth inhibition [1] 97% | growth inhibition [4] 98%
inactive: inhibition [2] -8% | inhibition [3] 5% | outcome [5] | outcome [6] | outcome [7] | outcome [8]

Cc1ccc2nc(-c3cc(-c4ccc(CO)cc4)cnc3N)[nH]c2c1
inactive: growth inhibition [1] 6% | inhibition [3] 9% | outcome [5] | outcome [6] | outcome [7] | outcome [8]
active: inhibition [2] 52% | growth inhibition [4] 95%

COc1cccc(OC)c1OCCCON1C(N)=NC(N)=NC1(C)C
inactive: inhibition [3] 1% | outcome [5] | outcome [6] | outcome [7] | outcome [8]
active: growth inhibition [1] 96% | inhibition [2] 53% | growth inhibition [4] 95%

CNC(=O)COc1cc(C)c(C2CCN(CCCCNC(=O)c3ccc(-c4ccc(C(F)(F)F)cc4)cc3)CC2)cc1C
inactive: inhibition [2] 38% | inhibition [3] 4% | outcome [5] | outcome [6] | outcome [7] | outcome [8]
active: growth inhibition [1] 72% | growth inhibition [4] 100%

Cc1cc(NN=Cc2ccccc2[N+](=O)[O-])c2ccc(F)cc2n1
active: growth inhibition [1] 100% | growth inhibition [4] 101%
inactive: inhibition [2] 32% | inhibition [3] -4% | outcome [5] | outcome [6] | outcome [7] | outcome [8]

NC1CCN(Cc2ccc(-c3ccc(-c4nc5ccccc5[nH]4)s3)cc2)C1 (stereo not given)
active: growth inhibition [1] 99% | growth inhibition [4] 101%
inactive: inhibition [2] 32% | inhibition [3] -6% | outcome [5] | outcome [6] | outcome [7] | outcome [8]

OC(CNc1ccnc(Nc2cccc(Cl)c2)n1)c1cccc(F)c1 (stereo not given)
inactive: growth inhibition [1] 29% | inhibition [2] 16% | inhibition [3] 3% | outcome [5] | outcome [6] | outcome [7] | outcome [8]
active: growth inhibition [4] 90%

CCc1nc(N)nc(N)c1CCCOc1ccccc1Cl
inactive: growth inhibition [1] 13% | inhibition [3] 1% | outcome [5] | outcome [6] | outcome [7] | outcome [8]
active: inhibition [2] 61% | growth inhibition [4] 92%

O=C(Nc1cccc(CN2CCN(Cc3cccc(O)c3)CC2)c1)c1cc2ccccc2s1
active: growth inhibition [1] 54% | growth inhibition [4] 86%
inactive: inhibition [2] 13% | inhibition [3] 0% | outcome [5] | outcome [6] | outcome [7] | outcome [8]

N=C(N)c1ccc(OCc2cccc(COc3ccc(C(=N)N)cc3I)c2)c(I)c1
active: growth inhibition [1] 100% | growth inhibition [4] 102%
inactive: inhibition [2] 7% | inhibition [3] 2% | outcome [5] | outcome [6] | outcome [7] | outcome [8]

c1ccc2c(NCCCCCCCCNc3ccnc4ccccc34)ccnc2c1
active: inhibition [2] 57% | growth inhibition [4] 101%
inactive: growth inhibition [1] 35% | inhibition [3] -1% | outcome [5] | outcome [6] | outcome [7] | outcome [8]

CO/C(=C\C=C\c1cc2cc(Cl)c(Cl)cc2[nH]1)C(=O)NCCCN1CCCC[C@H]1C
inactive: inhibition [2] 41% | inhibition [3] 3% | outcome [5] | outcome [6] | outcome [7] | outcome [8]
active: growth inhibition [1] 91% | growth inhibition [4] 100%

COc1c(C2CCN(CCCCNC(=O)c3ccc(-c4ccc(C#N)cc4)cc3)CC2)ccc2c1C(C)(C)CCC2(C)C
inactive: inhibition [3] -1% | outcome [5] | outcome [6] | outcome [7] | outcome [8]
active: growth inhibition [1] 86% | inhibition [2] 98% | growth inhibition [4] 102%

COc1ccc(NC(=O)[C@H](C)Nc2cc(C)nc(NCC3CCCCC3)n2)cc1
active: growth inhibition [4] 92%
inactive: growth inhibition [1] 13% | inhibition [2] 12% | inhibition [3] -3% | outcome [5] | outcome [6] | outcome [7] | outcome [8]

CCCc1cc(OC)c(C[C@H]2c3cc(O)c(Cl)cc3CCN2C)cc1OC
inactive: inhibition [2] -3% | inhibition [3] -6% | outcome [5] | outcome [6] | outcome [7] | outcome [8]
active: growth inhibition [1] 98% | growth inhibition [4] 97%

O=S(=O)(ON=C1CCc2ccccc21)c1ccc(Cl)cc1
active: growth inhibition [1] 79% | growth inhibition [4] 100%
inactive: inhibition [2] -2% | inhibition [3] 3% | outcome [5] | outcome [6] | outcome [7] | outcome [8]

Cc1ccc(NS(=O)(=O)c2ccc(C(C)N3CCC(N4CCCCC4)CC3)cc2)cc1C (stereo not given)
active: growth inhibition [1] 82% | inhibition [2] 66% | growth inhibition [4] 97%
inactive: inhibition [3] -2% | outcome [5] | outcome [6] | outcome [7] | outcome [8]

NCc1ccc(CNCc2ccc(-c3ccc(-c4nc5ccc(F)cc5[nH]4)cc3)cc2)cc1
inactive: inhibition [2] 12% | inhibition [3] -3% | outcome [5] | outcome [6] | outcome [7] | outcome [8]
active: growth inhibition [1] 99% | growth inhibition [4] 100%

O=C(NC1CCN(CCN2CCC(c3cn(CCO)c4ccccc34)CC2)CC1)c1ccc(-c2ccc(C(F)(F)F)cc2)cc1
inactive: inhibition [2] 30% | inhibition [3] -1% | outcome [5] | outcome [6] | outcome [7] | outcome [8]
active: growth inhibition [1] 54% | growth inhibition [4] 98%

CCN(CCCN1CCCCC1)c1cc(C)nc(Nc2ccc(C)c(Cl)c2)n1
active: growth inhibition [1] 100% | growth inhibition [4] 101%
inactive: inhibition [2] 32% | inhibition [3] -7% | outcome [5] | outcome [6] | outcome [7] | outcome [8]

CCN1CCN(c2cc(C)c3cc(NC(=O)c4ccc(OC)c(OC)c4)ccc3n2)CC1
inactive: growth inhibition [1] 23% | inhibition [2] 28% | inhibition [3] 1% | outcome [5] | outcome [6] | outcome [7] | outcome [8]
active: growth inhibition [4] 90%

COc1cc(SC)ccc1C(=O)N1CC(C)CC(C)C1 (stereo not given)
inactive: inhibition [2] 5% | inhibition [3] -8% | outcome [5] | outcome [6] | outcome [7] | outcome [8]
active: growth inhibition [1] 66% | growth inhibition [4] 98%
